Screens as filed in PubChem BioAssay.
Wnt act – activates Wnt/beta-catenin signaling in a reporter cell assay. activation, % at 9.35 µM. actives 1.2% (n = 300,000). activator, plate reader; in the data active means activation above about 30%, passing the limit was not always enough; inconclusive means no clear call, values can overlap the other calls
AHR activator – activators of human aryl hydrocarbon receptor | P35869 | AHR-responsive luciferase reporter cells, luminescence | activation, % at 5 µM | actives 2.5% (n = 320,000); in the data active means activation above about 47%
Target sequence (P35869 whole entry, looked up): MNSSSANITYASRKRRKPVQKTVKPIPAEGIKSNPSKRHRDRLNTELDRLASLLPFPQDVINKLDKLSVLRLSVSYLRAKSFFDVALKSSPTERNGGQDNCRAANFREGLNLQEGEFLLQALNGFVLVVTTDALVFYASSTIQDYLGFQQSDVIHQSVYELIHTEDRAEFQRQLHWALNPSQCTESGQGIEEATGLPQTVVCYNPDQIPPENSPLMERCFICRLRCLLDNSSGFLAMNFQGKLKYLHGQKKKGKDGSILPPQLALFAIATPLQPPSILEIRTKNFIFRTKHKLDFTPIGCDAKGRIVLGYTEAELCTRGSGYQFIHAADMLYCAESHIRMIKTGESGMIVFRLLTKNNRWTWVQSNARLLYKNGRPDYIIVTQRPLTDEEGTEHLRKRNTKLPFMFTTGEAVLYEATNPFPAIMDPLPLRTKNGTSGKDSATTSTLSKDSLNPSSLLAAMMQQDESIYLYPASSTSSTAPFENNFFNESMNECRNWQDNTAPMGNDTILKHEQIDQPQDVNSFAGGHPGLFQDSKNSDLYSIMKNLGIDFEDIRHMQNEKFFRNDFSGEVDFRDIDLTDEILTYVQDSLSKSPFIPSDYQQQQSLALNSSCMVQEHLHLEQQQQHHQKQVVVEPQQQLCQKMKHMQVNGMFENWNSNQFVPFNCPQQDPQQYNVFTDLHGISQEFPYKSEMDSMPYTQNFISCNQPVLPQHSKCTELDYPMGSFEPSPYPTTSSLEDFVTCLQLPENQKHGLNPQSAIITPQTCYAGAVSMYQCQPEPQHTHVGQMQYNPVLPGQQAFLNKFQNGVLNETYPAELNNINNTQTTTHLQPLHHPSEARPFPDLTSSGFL
MITF act – activators of MITF-driven TRPM1 promoter activity in SK-MEL-5 cells | SK-MEL-5 TRPM1-promoter luciferase, 24 h; % of positive control, neutral wells = 0 | activation, % at 12.5 µM | actives 0.75% (n = 300,000);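 active means mean activation of at least 80% with every replicate also reaching 80%; inconclusive means mean reaches 80% but some replicate falls short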
GAA850 FXN act – activators of GAA850 frataxin (FXN) promoter; activation, % at 6 µM; HEK293 lucGAA850 FXN promoter luciferase reporter, 24 h; percent of 10 µM SAHA response; actives 0.56% (n = 360,000);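 active means activation above the average of all compounds screened plus 3 SD, cutoff fixed separately per campaign, cut at about 7.5% in these data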
esBAF inh – blocks esBAF chromatin remodeling in mouse ES cells; Bmi1-luciferase knock-in reporter, 24 h; 100% = twice the neutral-well signal; reporter increase, % at 12.5 µM; actives 2% (n = 350,000); AID 602393; in the data active means activation above about 40%; inconclusive means no clear call, values can overlap the other calls;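 further: a rise in the Bmi1 reporter signal indicates esBAF inhibition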
Each line names hits and unclear results; the compound was inactive in the other large screens. Sampled rows, rich in hits. Any-hit rate of the full collection: about 4.2%.

O=C(Nc1ccon1)c1sc2cc(Cl)ccc2c1Cl	esBAF inh 47
Cc1cc(OCc2cc(C(=O)NC3CCC3)no2)cc(C)c1Cl	none (no result: Wnt act)
COc1ccccc1NC(=O)N[C@H]1CC[C@@H](CCn2cc(-c3ccccc3OC)nn2)O[C@@H]1CO	none (no result: Wnt act, AHR activator, MITF act, GAA850 FXN act)
Cc1ccc(S(=O)(=O)N(C)C[C@@H]2OCCCC[C@@H](C)Oc3ccc(NC(=O)Nc4cccc5ccccc45)cc3C(=O)N([C@H](C)CO)C[C@H]2C)cc1	none (no result: Wnt act, AHR activator, MITF act, GAA850 FXN act)
O=C(C[C@H]1CC[C@@H]2[C@H](COC[C@H](O)CN2C(=O)c2ccccc2)O1)NC1Cc2ccccc2C1	none (no result: Wnt act, AHR activator, MITF act, GAA850 FXN act)
O=C(Nc1ccc(F)cc1)Nc1sccc1-c1nc2ccccc2s1	AHR activator 60 (no result: MITF act, esBAF inh)
COc1ccc(C(=O)NN/C(=N/S(=O)(=O)c2ccc(C)cc2)c2ccccc2)cc1	Wnt act 43, MITF act 129 (no result: esBAF inh)
CCOc1ccc(Nc2nc(C)cc(C)c2C#N)cc1	AHR activator 80 (no result: Wnt act)
O=C(C[C@H]1C=C[C@H](NC(=O)C2CC2)[C@@H](CO)O1)NCc1ccccc1Cl	none (no result: Wnt act, AHR activator, MITF act, GAA850 FXN act)
CCCNC(=O)N(C)C[C@H]1Oc2cc(-c3cccnc3)ccc2S(=O)(=O)N([C@H](C)CO)C[C@@H]1C	none (no result: Wnt act, AHR activator, MITF act, GAA850 FXN act)
C[C@H](NC(=O)[C@H]1N[C@H]2c3ccc(-c4cncnc4)c(=O)n3C[C@H]2[C@@H]1CO)c1ccccc1	none (no result: Wnt act, AHR activator, MITF act, GAA850 FXN act)
Cc1ccc2nc(N(CCN(C)C)C(=O)c3ccc4c(c3)OCCO4)sc2c1	none
CSc1ccccc1OCc1cc(C(=O)N2CCN(c3ccccc3)CC2C)no1 (stereo not drawn)	esBAF inh 53.9
CSc1ccc(/C=C/c2cc(=O)c3ccccc3[nH]2)cc1	AHR activator 56 (no result: esBAF inh)
CCCNC(=O)C[C@H]1CC[C@H]2[C@@H](COC[C@@H](O)CN2C(=O)c2ccccn2)O1	none (no result: Wnt act, AHR activator, MITF act, GAA850 FXN act)
CCc1cc2c3c(c(=O)oc2cc1O)CCCC3	AHR activator 76
COc1ccc(Nc2nc(N)nc(CSc3nc(C)cc(C)n3)n2)cc1	none (no result: esBAF inh)
CC(=O)Oc1cc2c(C(=O)NCc3ccncc3)c(C)oc2c2ccccc12	AHR activator 52
CCCS(=O)(=O)n1nc(-c2ccc(Br)cc2)cc1N	AHR activator 58
COc1ccc(NC(=O)N(C)C[C@H]2Oc3c(NS(C)(=O)=O)cccc3C(=O)N([C@@H](C)CO)C[C@@H]2C)cc1	none (no result: Wnt act, AHR activator, MITF act, GAA850 FXN act)
Cc1ccc(-c2c(C#N)c(N)n3c(nc4ccccc43)c2C#N)cc1	AHR activator 49 (no result: Wnt act, esBAF inh)
CCSc1nnc(NC(=O)C2CCCCC2)s1	esBAF inh 44 (no result: Wnt act, MITF act)
COc1cccc(N(C(=O)c2ccco2)c2nc(-c3sc(NC(=O)c4ccco4)nc3C)cs2)c1	AHR activator 65 (no result: esBAF inh)
O=[N+]([O-])c1ccc(O)c(/C=N/n2c(CO)nc3ccccc32)c1	none
O=C(C[C@@H]1CC[C@@H]2[C@H](COC[C@H](O)CN2C(=O)c2ccccc2)O1)N1CCOCC1	none (no result: Wnt act, AHR activator, MITF act, GAA850 FXN act)
CCC(CC)C(=O)Nc1nnc(-c2cccs2)s1	AHR activator 73 (no result: MITF act)
Nc1nc(CSCCO)nc(Nc2ccccc2)n1	none (no result: Wnt act)
O=C(Nc1c(Cl)cc(Cl)cc1-c1nc2ccccc2s1)c1ccc(Br)o1	AHR activator 61
O=C1c2ccccc2C(=O)N1OCc1ccccc1	AHR activator 90 (no result: MITF act)
Cc1cccc(C)c1NC(=O)CN(C)C(=O)c1ccc(COc2ccccc2)cc1	esBAF inh 43
Cc1oc(C(=O)O)cc1COc1ccccc1Cl	Wnt act 59
O=C(C[C@H]1CC[C@@H]2[C@H](COC[C@@H](O)CN2C(=O)c2ccncc2)O1)NCc1cccc(F)c1	none (no result: Wnt act, AHR activator, MITF act, GAA850 FXN act)
COc1ccc(C)cc1Nc1n[n+](-c2ccccc2)c(-c2ccc(SC)cc2)s1	AHR activator 73
CO[C@H]1CC[C@H]2CCN(C)C(=O)CCCN(C)C(=O)c3cccc(C#N)c3OC[C@H]1O2	none (no result: Wnt act, AHR activator, MITF act, GAA850 FXN act)
Cc1nc2nc(-c3cccs3)cn2nc1C	Wnt act 47 (no result: MITF act, esBAF inh)
CC(=O)c1cccc(Nc2nc(-c3sc(N)nc3C)cs2)c1	AHR activator 49.2
CCCCOC(=O)c1ccc(Nc2ncnc3nc[nH]c23)cc1	esBAF inh 48
CCCC(C)NC(=O)CSc1nc2ccc(C)cc2[nH]1 (stereo not drawn)	AHR activator 51 (no result: esBAF inh)
Cc1ccc2c(Cl)c(C(=O)Nc3cccnc3)sc2c1	MITF act 95, esBAF inh 55 (no result: Wnt act)
CC(=O)c1ccc(/C=C/c2nc3ccccc3n2C)o1	Wnt act 35 (no result: MITF act, esBAF inh)
Brc1ccccc1-c1nnc(COc2cccc3cccnc23)o1	none (no result: Wnt act, esBAF inh)
COc1ccc(NC(=O)/C=C/c2cccc(C(F)(F)F)c2)cn1	none
Cc1ccc(S(=O)(=O)Nc2ccc3c(c2)C(=O)N([C@H](C)CO)C[C@H](C)[C@@H](CN(C)S(=O)(=O)c2ccc(Cl)cc2)OCCCC[C@@H](C)O3)cc1	none (no result: Wnt act, AHR activator, MITF act, GAA850 FXN act)
Cc1ccc(NC2=Nc3ccccc3CS2)cc1	none (no result: Wnt act)
CCCC1Cc2c(sc3nc(SC)nc(N)c23)CO1 (stereo not drawn)	none (no result: Wnt act)
O=c1c2ccccc2c(=O)n(-c2ccccc2)n1-c1ccccc1	Wnt act 37 (no result: AHR activator)
CC(C)OC(=O)n1c(=S)oc2ccccc21	none (no result: Wnt act)
COc1cccc(C(=O)Nc2c(F)cccc2F)c1	none
CCCNC(=O)N(C)C[C@H]1Oc2cc(C#Cc3ccccn3)ccc2S(=O)(=O)N([C@@H](C)CO)C[C@@H]1C	none (no result: Wnt act, AHR activator, MITF act, GAA850 FXN act)
O=C(N[C@H]1CC[C@@H](CCNC(=O)c2ccccc2F)O[C@H]1CO)c1cnccn1	none (no result: Wnt act, AHR activator, MITF act, GAA850 FXN act)
CCS(=O)(=O)N1[C@H](C#N)[C@@H](c2ccc(C#CC(C)C)cc2)[C@H]1CO	none (no result: Wnt act, AHR activator, MITF act, GAA850 FXN act)
N#Cc1ccccc1NC(=O)CSc1nccn1CCc1ccccc1	esBAF inh 56 (no result: Wnt act)
Cc1cccc2[nH]c(-c3ccc(NC(=O)c4ccco4)cc3)nc12	esBAF inh 84 (no result: Wnt act)
C=CCc1c(C)nc(C)nc1N/N=C/c1ccc(N(C)C)cc1	AHR activator 79 (no result: Wnt act)
CCOc1ccc(S(=O)(=O)/N=C(/Nc2ccc(C(C)=O)cc2)c2ccccc2)cc1	AHR activator 65
COc1cc2cc(C(c3nnnn3C(C)(C)C)N3CCc4ccccc4C3)c(=O)[nH]c2cc1OC (stereo not drawn)	Wnt act 34
CO[C@@H]1CN(C)C(=O)c2cc(NC(=O)C3CC3)ccc2OC[C@@H](C)N(Cc2cncnc2)C[C@@H]1C	none (no result: Wnt act, AHR activator, MITF act, GAA850 FXN act)
